Assay results: PubChem BioAssay (NCATS)
Records with an inconclusive call do not appear. Activity calls are given as the source filed them. The call rests on the fitted dose curve; in most records, active means well fitted curve in the direction sought with a large enough effect; inconclusive means small, poorly fitted or top-dose-only effect, or another doubt; inactive means no such curve, though single readings can be large; an effect the other way counts as inactive or inconclusive.

Experiment: Cell Viability - LYMP2-001 (AID 921);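 further: cells exposed to compound for 24 h at 37 °C; nearly all actives have a fitted effect of over 70% in size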; further: potency means the concentration at half of the fitted maximal effect;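 on activity change, negative = cytotoxic: 0% = DMSO only and full inhibition = tetraoctylammonium bromide control wells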
Conditions: LYMP2-001 lymphoblastoid cell viability; series mostly up to 92.2 µM; activity change, negative = cytotoxic: at the top concentration
Outline: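 Steps: seed 2500 lymphoblastoid cells/well; 5 hr, 37 C; add compound; 24 hr, 37 C; CellTiter-Glo reagent, 30 min room temperature; read luminescence. Concentration-response modeled by Hill equation for AC50.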

Row | Compound | activity change, negative = cytotoxic | Potency
1 | CCc1cc(C(N)=S)ccn1 | -17.8% (inactive) | 
2 | O=C(N[C@H](CO)[C@H](O)c1ccc([N+](=O)[O-])cc1)C(Cl)Cl | -21.6% (inactive) | 
3 | CC[C@H](C)C(=O)O[C@H]1C[C@@H](C)C=C2C=C[C@H](C)[C@H](CC[C@@H]3C[C@@H](O)CC(=O)O3)[C@H]21 | -48.2% (inactive) | 
4 | COc1ccc2cc3[n+](cc2c1OC)CCc1cc2c(cc1-3)OCO2 |  | 39.8 µM (active)
5 | CC1=NN(c2ccccc2)C(=O)C1 | -24.8% (inactive) | 
6 | NC(N)=NC(N)=NCCc1ccccc1 | -18.9% (inactive) | 
7 | Cc1cc(NS(=O)(=O)c2ccc(N)cc2)no1 | 1.56% (inactive) | 
8 | Cc1ncc([N+](=O)[O-])n1CCO | 8.34% (inactive) | 
9 | Cc1nnc(NS(=O)(=O)c2ccc(N)cc2)s1 | 11% (inactive) | 
10 | CN(C)c1ccc(C(=C2C=CC(=[N+](C)C)C=C2)c2ccc(N(C)C)cc2)cc1 |  | 1.26 µM (active)
11 | Cc1noc(NS(=O)(=O)c2ccc(N)cc2)c1C | 6.72% (inactive) | 
12 | C[C@]12C=CC(=O)C=C1CC[C@@H]1[C@@H]2C(=O)C[C@@]2(C)[C@H]1CC[C@]2(O)C(=O)CO | -25.6% (inactive) | 
13 | CC(=O)[C@H]1CC[C@H]2[C@@H]3CCC4=CC(=O)CC[C@]4(C)[C@H]3CC[C@]12C |  | inactive
14 | Cc1ccnc2c1NC(=O)c1cccnc1N2C1CC1 | -14.7% (inactive) | 
15 | NNC(=O)c1ccncc1 | -6.1% (inactive) | 
16 | O=C(O)c1cc(=O)[nH]c(=O)[nH]1 | -7.14% (inactive) | 

Experiment: Confirmation and Secondary Assay for Modulators of Hemoglobin Beta Chain Splicing at IVS2 705 locus (AID 930);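 further: HeLa cells stably expressing the EGFP-705 splicing reporter; % of control where 0% means no effect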
Conditions: HeLa EGFP-705 splicing reporter, GFP fluorescence, 48 h; series mostly up to 46.1 µM; activation: at the top concentration
Outline: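 HeLa cells stably carrying EGFP interrupted by mutant beta-globin IVS2-705 intron (CMV-driven) were seeded at 500 cells/well, treated next day with compound for 2 days at 37C; corrected splicing restores EGFP, read as total peak GFP intensity per well.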

Row | Compound | activation
17 | CC(=O)CC(c1ccccc1)c1c(O)c2ccccc2oc1=O (centres undefined) | 0.232% (inactive)
18 | CCCc1cc(C(N)=S)ccn1 | 0.0979% (inactive)
19 | CCc1cc(C(N)=S)ccn1 | 3.59% (inactive)
20 | COc1c(N2CCNC(C)C2)c(F)cc2c(=O)c(C(=O)O)cn(C3CC3)c12 (centres undefined) | -0.234% (inactive)
21 | CN(CCOc1ccc(CC2SC(=O)NC2=O)cc1)c1ccccn1 (centres undefined) | 1.9% (inactive)
22 | COc1ccc2cc3[n+](cc2c1OC)CCc1cc2c(cc1-3)OCO2 | 3.55% (inactive)
23 | CC1=NN(c2ccccc2)C(=O)C1 | 1.02% [at 38.3 µM] (inactive)
24 | CN(Cc1cc(Br)cc(Br)c1N)C1CCCCC1 | 1.09% (inactive)
25 | CCn1cc(C(=O)O)c(=O)c2cc(F)c(N3CCNCC3)nc21 | 3.55% (inactive)
26 | Cc1cc(NS(=O)(=O)c2ccc(N)cc2)no1 | 0.77% (inactive)
27 | Cc1ncc([N+](=O)[O-])n1CCO | 1.58% (inactive)
28 | COC(=O)Nc1nc2ccc(S(=O)c3ccccc3)cc2[nH]1 (centres undefined) | 0.897% (inactive)
29 | COC(=O)Nc1nc2ccc(Sc3ccccc3)cc2[nH]1 | 2.6% (inactive)
30 | Cc1cccc(N(C)C(=S)Oc2ccc3ccccc3c2)c1 | 0.628% (inactive)
31 | Cc1nnc(NS(=O)(=O)c2ccc(N)cc2)s1 | 0.24% (inactive)
32 | S=P(N1CC1)(N1CC1)N1CC1 | 0.676% (inactive)
33 | CN(C)c1ccc(C(=C2C=CC(=[N+](C)C)C=C2)c2ccc(N(C)C)cc2)cc1 | -0.738% (inactive)
34 | Cc1noc(NS(=O)(=O)c2ccc(N)cc2)c1C | 1.1% [at 38.3 µM] (inactive)
35 | CC(C)(Sc1cc(C(C)(C)C)c(O)c(C(C)(C)C)c1)Sc1cc(C(C)(C)C)c(O)c(C(C)(C)C)c1 | -1.17% (inactive)
36 | Cc1cccc(Nc2ccncc2S(=O)(=O)NC(=O)NC(C)C)c1 | 3.55% (inactive)
37 | CCCCS(=N)(=O)CCC(N)C(=O)O (centres undefined) | 2.66% (inactive)
38 | NNC(=O)c1ccncc1 | 2.39% (inactive)
39 | COc1cc(NS(=O)(=O)c2ccc(N)cc2)nc(OC)n1 | 1.39% (inactive)
40 | CCCCCCNC(=O)n1cc(F)c(=O)[nH]c1=O | 1.98% (inactive)

Experiment: MultiTox-Fluor Cytotoxicity Assay - LYMP1-001 - Dead Cells (AID 946); further: potency means the concentration at half of the fitted maximal effect
Conditions: LYMP1-001 lymphoblastoid cells, dead-cell protease fluorescence; series mostly up to 92.2 µM; cytotoxicity (dead cells): at the top concentration
Outline: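 Cytotoxicity as increased dead-cell protease fluorescence (bis-AAF-R110, 485/520 nm), read 60 min after MultiTox-Fluor reagent. Human lymphoblastoid line exposed 16 h; Hill-fitted AC50, with DMSO as 0% and 15 uM tetraoctylammonium bromide as 100%.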

Row | Compound | cytotoxicity (dead cells) | Potency
41 | CCc1cc(C(N)=S)ccn1 | -2.89% (inactive) | 
42 | O=C(N[C@H](CO)[C@H](O)c1ccc([N+](=O)[O-])cc1)C(Cl)Cl | 2.08% (inactive) | 
43 | CC[C@H](C)C(=O)O[C@H]1C[C@@H](C)C=C2C=C[C@H](C)[C@H](CC[C@@H]3C[C@@H](O)CC(=O)O3)[C@H]21 | 21.7% (inactive) | 
44 | COc1ccc2cc3[n+](cc2c1OC)CCc1cc2c(cc1-3)OCO2 | 24% (inactive) | 
45 | CC1=NN(c2ccccc2)C(=O)C1 | -17.2% (inactive) | 
46 | NC(N)=NC(N)=NCCc1ccccc1 | 3.15% (inactive) | 
47 | Cc1cc(NS(=O)(=O)c2ccc(N)cc2)no1 | 1.34% (inactive) | 
48 | Cc1ncc([N+](=O)[O-])n1CCO | -0.927% (inactive) | 
49 | Cc1nnc(NS(=O)(=O)c2ccc(N)cc2)s1 | 0.532% (inactive) | 
50 | CN(C)c1ccc(C(=C2C=CC(=[N+](C)C)C=C2)c2ccc(N(C)C)cc2)cc1 |  | 12.6 µM (active)
51 | Cc1noc(NS(=O)(=O)c2ccc(N)cc2)c1C | -14.8% (inactive) | 
52 | C[C@]12C=CC(=O)C=C1CC[C@@H]1[C@@H]2C(=O)C[C@@]2(C)[C@H]1CC[C@]2(O)C(=O)CO | -3.33% (inactive) | 
53 | Cc1ccnc2c1NC(=O)c1cccnc1N2C1CC1 | 3.22% (inactive) | 
54 | NNC(=O)c1ccncc1 | -5.25% (inactive) | 
55 | O=C(O)c1cc(=O)[nH]c(=O)[nH]1 | -5.15% (inactive) | 

Experiment: MultiTox-Fluor Cytotoxicity Assay - LYMP1-001 - Live Cells (AID 947); further: potency means the concentration at half of the fitted maximal effect;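 on activity change, negative = cytotoxicity: 0% = DMSO only and full inhibition = tetraoctylammonium bromide control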
Conditions: LYMP1-001 lymphoblastoid cells, live-cell protease fluorescence viability; series mostly up to 92.2 µM; activity change, negative = cytotoxicity: at the top concentration

Row | Compound | activity change, negative = cytotoxicity | Potency
56 | CCc1cc(C(N)=S)ccn1 | -15.1% (inactive) | 
57 | O=C(N[C@H](CO)[C@H](O)c1ccc([N+](=O)[O-])cc1)C(Cl)Cl | 6.2% (inactive) | 
58 | CC[C@H](C)C(=O)O[C@H]1C[C@@H](C)C=C2C=C[C@H](C)[C@H](CC[C@@H]3C[C@@H](O)CC(=O)O3)[C@H]21 | -19.3% (inactive) | 
59 | NC(N)=NC(N)=NCCc1ccccc1 | 6.77% (inactive) | 
60 | Cc1cc(NS(=O)(=O)c2ccc(N)cc2)no1 | 3.54% (inactive) | 
61 | Cc1ncc([N+](=O)[O-])n1CCO | -3.93% (inactive) | 
62 | Cc1nnc(NS(=O)(=O)c2ccc(N)cc2)s1 | -1.94% (inactive) | 
63 | CN(C)c1ccc(C(=C2C=CC(=[N+](C)C)C=C2)c2ccc(N(C)C)cc2)cc1 |  | 25.1 µM (active)
64 | Cc1noc(NS(=O)(=O)c2ccc(N)cc2)c1C | 2.5% (inactive) | 
65 | C[C@]12C=CC(=O)C=C1CC[C@@H]1[C@@H]2C(=O)C[C@@]2(C)[C@H]1CC[C@]2(O)C(=O)CO | 6.63% (inactive) | 
66 | CC(=O)[C@H]1CC[C@H]2[C@@H]3CCC4=CC(=O)CC[C@]4(C)[C@H]3CC[C@]12C |  | inactive
67 | Cc1ccnc2c1NC(=O)c1cccnc1N2C1CC1 | -5.46% (inactive) | 
68 | NNC(=O)c1ccncc1 | -5.78% (inactive) | 
69 | O=C(O)c1cc(=O)[nH]c(=O)[nH]1 | -0.558% (inactive) | 
